HTT ATP protect: qHTS Multiplex Assay to Identify Dual Action Probes in a Cell Model of Huntington: Cytoprotection (ATP). PC12 HTT-Q103 induced, cytoprotection, ATP luminescence, 40 h. actives 0.14% (n = 230,000). AID 1471, 2008. Potency, µM (titrated, usually from 56.4 µM), inactives show cytoprotection (ATP increase), hits mostly activators; also: potency is read from the fitted curve at half-maximal effect; % of control where 0% means no effect; nearly all actives have a fitted effect of over 45% in size
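Compounds added alongside 100 nM tebufenozide, which induces toxic Q103 huntingtin exon 1-GFP in stable PC12 cells; surviving cells quantified by luminescent ATP measurement. Medium: phenol red-free DMEM, 5% equine and 5% calf serum.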
NPSR antagonist: qHTS Assay for Antagonists of the Neuropeptide S Receptor: cAMP Signal Transduction; Q6W5P4; CHO-NPSR cells, cAMP TR-FRET, antagonist mode; Potency, µM (series often up to 38.3 µM), for the others: top-dose activity change, negative = inhibition, most hits filed as inhibitors; AID 1461, 2008; actives 1% (n = 220,000); also: potency is read from the fitted curve at half-maximal effect; % is scaled to controls: 0 for no effect and ±100 for the full control effect; nearly all actives have a fitted effect of over 50% in size
Target sequence (Q6W5P4 whole entry, looked up): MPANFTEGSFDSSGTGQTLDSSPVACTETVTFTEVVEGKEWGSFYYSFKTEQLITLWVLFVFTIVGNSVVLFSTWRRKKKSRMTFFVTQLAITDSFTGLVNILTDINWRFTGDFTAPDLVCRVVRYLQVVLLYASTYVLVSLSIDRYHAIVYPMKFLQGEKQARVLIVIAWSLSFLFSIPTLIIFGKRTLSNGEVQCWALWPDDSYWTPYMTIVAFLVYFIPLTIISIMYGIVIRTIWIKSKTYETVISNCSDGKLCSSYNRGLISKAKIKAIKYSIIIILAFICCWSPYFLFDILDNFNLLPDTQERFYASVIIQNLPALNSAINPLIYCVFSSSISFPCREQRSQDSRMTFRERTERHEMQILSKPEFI
IMPase Li inh: qHTS Assay for Identifying the Cell-Membrane Permeable IMPase Inhibitors: Potentiation with Lithium | CHO-M1 cells, IP1 TR-FRET (IP-One), carbachol + lithium | Potency, µM (highest dose often 59.4 µM), for the others: at the highest dose activity, negative = IMPase inhibition, most hits filed as inhibitors | actives 0.35% (n = 210,000) | AID 1457, 2008;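 also: IP1 builds up when IMPase is blocked and the TR-FRET signal falls; potency is read from the fitted curve at half-maximal effect; plate controls were basal vehicle for no effect and high inhibitor control for full effect; nearly all actives have a fitted effect of over 50% in size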
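Test compounds were applied to CHO-M1 cells previously cultured for 16–30 h at 2000 per well. A small lithium amount accompanied them; after 30 min at 37C, IP1 was quantified by TR-FRET.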
Lamin A splicing: qHTS Assay for Modulators of Lamin A Splicing | AID 1487, 2009 | actives 0.01% (n = 200,000) | HeLa LMNA splicing GFP/RFP minigene ratio, 48 h | Potency, µM (highest dose often 46.1 µM), inactives show at the highest dose ratio change, negative = inhibition, most hits filed as inhibitors; active = well fitted inhibition curve with a large enough effect in the signal ratio, with a control signal flat, not every such curve was filed as active; inconclusive = small, poorly fitted or top-dose-only effect, or effect the other way, or a change in a side signal; the % refers to the signal ratio; also: potency is read from the fitted curve at half-maximal effect; % is scaled to controls: 0 for no effect and ±100 for the full control effect
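Read-out is the ratio of GFP to DsRed2 object intensity, acquired by 488 nm laser-scanning cytometry on HeLa lamin A-EGFP minigene reporter cells. Compound incubation 48 hrs at 37 °C in Opti-MEM with 2% FBS; DMSO 0.5% final.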
HttQ103 aggreg: qHTS Multiplex Assay to Identify Dual Action Probes in a Cell Model of Huntington: Aggregate Formation (GFP); PC12 HttQ103-GFP aggregates, Acumen cytometry, 40 h; Potency, µM (doses to about 46.1 µM), for the others: top-dose activity change, negative = inhibition, actives largely listed as inhibitors; actives 1.1% (n = 220,000); also: potency is read from the fitted curve at half-maximal effect; % is scaled to controls: 0 for no effect and ±100 for the full control effect; nearly all actives have a fitted effect of over 60% in size
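Using laser scanning cytometry, GFP-positive aggregates were counted after lysis of PC12 cells induced with 100 nM tebufenozide to express HTT exon 1 Q103–GFP. Compounds were tested in titration.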
IMPase cell inh: qHTS Assay for Identifying the Cell-Membrane Permeable IMPase Inhibitors; Inositol monophosphatase 1 (Rattus norvegicus), P97697; CHO-M1 cells, IP1 accumulation, HTRF TR-FRET ratio; inhibition (IP1 accumulation), % at 46.1 µM; 120,000 tested, under 10 active; AID 901, 2007; active = well fitted curve in the direction sought with a large enough effect in the signal ratio, not every such curve was filed as active; inconclusive = small, poorly fitted or top-dose-only effect, or a change in a side signal; inactive = no such curve, though single readings can be large or run the other way; the % refers to the signal ratio;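 also: cells stimulated with carbachol in lithium chloride buffer; plate controls were DMSO basal wells for no effect and reference inhibitor wells for full effect; higher means more IMPase inhibition seen as more IP1 and lower FRET ratio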
Target sequence (P97697 whole entry, looked up): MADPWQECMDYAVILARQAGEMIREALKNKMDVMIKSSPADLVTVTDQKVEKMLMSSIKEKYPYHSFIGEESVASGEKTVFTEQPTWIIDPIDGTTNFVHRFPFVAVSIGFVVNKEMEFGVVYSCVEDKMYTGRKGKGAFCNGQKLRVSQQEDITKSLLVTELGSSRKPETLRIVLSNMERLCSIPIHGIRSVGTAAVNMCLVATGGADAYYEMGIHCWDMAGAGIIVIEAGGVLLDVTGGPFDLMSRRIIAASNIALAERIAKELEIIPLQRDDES
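Cellular IMPase inhibition is scored as a rise in cytosolic IP1, detected by competitive TR-FRET between d2-labelled IP1 and a europium anti-IP1 antibody. M1-expressing CHO cells were stimulated with carbachol for 30 min at 37C, with lithium (50 mM LiCl) present in the buffer.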
Starred values were filed as active, the others as inactive; ! = repeats disagree; [ ] = remark or other dose. Hits are enriched below; roughly 1.6% of the tested compounds scored in any of these assays. Unless noted, calls follow the shape of the dose curve; as a rule, active = well fitted curve in the direction sought with a large enough effect; inconclusive = small, poorly fitted or top-dose-only effect, or another doubt; inactive = no such curve, though single readings can be large; an effect the other way counts as inactive or inconclusive.

Results for CCC/C=N/NC(=O)c1cc(-c2ccccc2)nc2ccccc12 ?
HTT ATP protect: 5%[10 µM]; NPSR antagonist: -3%[46.1 µM]; IMPase Li inh: -4%; Lamin A splicing: -10%; HttQ103 aggreg: -12%; IMPase cell inh: -5

Results for C[C@@]12CCC(=O)C=C1CC[C@H]1[C@@H]2[C@@H](O)C[C@]2(C)[C@@H]1CC[C@@]2(O)C(=O)CO ?
HTT ATP protect: -5%[10 µM]

What do the screens show for `COc1ccc(-c2cc(C(C)=O)c(C)n2CCC(=O)NCc2ccccc2OC)cc1`?
Lamin A splicing: -13%[46 µM]

What do the screens show for `CC1=C(c2ccc(NN=C(C#N)C#N)cc2)NNC(=O)C1`?
HTT ATP protect: -52%; HttQ103 aggreg: 13µM*

What do the screens show for `COc1ccc(COc2ccccc2C(N)=O)cc1F`?
NPSR antagonist: 3%; IMPase Li inh: -1%; Lamin A splicing: inconclusive; HttQ103 aggreg: 16µM*

Results for CC(Sc1ccc2ccccc2n1)C(=O)O (stereo not given) ?
HTT ATP protect: 2%; NPSR antagonist: inconclusive; IMPase Li inh: 8.9µM*; Lamin A splicing: 8%; HttQ103 aggreg: -16%; IMPase cell inh: inconclusive

How did O=C(COc1ccc(S(=O)(=O)NC2CCCCC2)cc1)N1CCN(c2cccc(Cl)c2)CC1 do in these assays?
HTT ATP protect: -22%; NPSR antagonist: -16%[46.1 µM]; IMPase Li inh: 22%[38.3 µM]; Lamin A splicing: inconclusive; HttQ103 aggreg: 16µM*; IMPase cell inh: 4

What do the screens show for `Cc1c(C(=O)N2CCC(C(=O)Nc3ccc(F)c(Cl)c3)CC2)sc2nc[nH]c(=O)c12`?
Lamin A splicing: -9%[46 µM]

Results for C#CCN[C@@H]1CCc2ccccc21 ?
HTT ATP protect: 18%; HttQ103 aggreg: 15%

How did COc1ccc(NC(=O)/C(Cl)=C(/Cl)S(=O)Cc2ccccc2Cl)cn1 (stereo not given) do in these assays?
HTT ATP protect: -170%; NPSR antagonist: 5µM*; IMPase Li inh: 34%; Lamin A splicing: inconclusive; HttQ103 aggreg: inconclusive

What do the screens show for `Cc1nn(-c2ccccc2)c(Cl)c1/C=C1\SC(=S)NC1=O`?
HTT ATP protect: -38%; NPSR antagonist: 10µM*; IMPase Li inh: 35%[38.3 µM]; Lamin A splicing: inconclusive; HttQ103 aggreg: inconclusive; IMPase cell inh: 5

What do the screens show for `CCCC(=O)O[C@]1(C(=O)COC(C)=O)CC[C@H]2C3C[C@H](F)C4=CC(=O)C=CC4(C)[C@@]3(F)[C@@H](O)CC21C` (stereo not given in full)?
HTT ATP protect: 7%; HttQ103 aggreg: 8%

Results for O=C(Nc1ccc2c(c1)CCC2)C1CCCN(c2ncccn2)C1 (stereo not given) ?
HTT ATP protect: -22%[10 µM]; NPSR antagonist: inconclusive; IMPase Li inh: -6%[38.3 µM]; Lamin A splicing: inconclusive; HttQ103 aggreg: 9%; IMPase cell inh: 8

Results for O=C(Oc1ccc(Cl)c2cccnc12)N1CCOCC1 ?
HTT ATP protect: -15%; NPSR antagonist: -4%[46.1 µM]; IMPase Li inh: -4%[38.3 µM]; Lamin A splicing: 12%; HttQ103 aggreg: 3%; IMPase cell inh: 1

Results for N#Cc1c(-c2ccccc2)nc(SCC(=O)Nc2ccccc2)[nH]c1=O ?
HTT ATP protect: -6%[10 µM]; NPSR antagonist: -32%; IMPase Li inh: inconclusive; Lamin A splicing: -4%; HttQ103 aggreg: 17%; IMPase cell inh: inconclusive

How did Cc1ccc(Cl)cc1N1CCN(C(=O)CSc2nnc3n2C(C)(C)Cc2ccccc2-3)CC1 do in these assays?
HTT ATP protect: inconclusive; NPSR antagonist: inconclusive; IMPase Li inh: 23%; Lamin A splicing: inconclusive; HttQ103 aggreg: 7.9µM*; IMPase cell inh: 14

Results for COc1ccc(CN2C(=O)/C(=C/c3ccc(-c4ccc(Cl)c(C(=O)O)c4)o3)SC2=S)cc1 ?
HTT ATP protect: -22%; NPSR antagonist: 6.3µM*; IMPase Li inh: 13%; HttQ103 aggreg: 7%

Results for CCOc1ccc(/C=N/NC(=O)C(C)N(c2ccc(OC)cc2)S(C)(=O)=O)cc1OCC (stereo not given) ?
HTT ATP protect: -9%; NPSR antagonist: 18%; IMPase Li inh: 23%; HttQ103 aggreg: -14%

Results for O=c1[nH]cnc2sc3c(c12)CCCCC3 ?
HTT ATP protect: 2%; NPSR antagonist: 6%; IMPase Li inh: -8%; Lamin A splicing: -2%[46 µM]; HttQ103 aggreg: -32%

What do the screens show for `COc1ccccc1CNc1ncnc2ccc(-c3ccccc3C#N)cc12`?
HTT ATP protect: -61%; IMPase Li inh: 24%; Lamin A splicing: inconclusive

Results for COc1cc2nc(=S)n3[nH]c(CCn4nc(C)cc4C)nc3c2cc1OC ?
HTT ATP protect: -50%[10 µM]; NPSR antagonist: -6%[46.1 µM]; IMPase Li inh: 10µM*; Lamin A splicing: -2%; HttQ103 aggreg: inconclusive; IMPase cell inh: inconclusive

Results for O=C(Nc1ccccc1F)Nc1cc(S(=O)(=O)N2CCOCC2)ccc1N1CCCC1 ?
HTT ATP protect: -9%; NPSR antagonist: -24%; IMPase Li inh: 3%; Lamin A splicing: inconclusive; HttQ103 aggreg: 12%

What do the screens show for `C=CCn1c(SCCN2C(=O)c3ccccc3C2=O)nc2scc(-c3ccccc3)c2c1=O`?
HTT ATP protect: 12%; NPSR antagonist: 13µM*; IMPase Li inh: 8%[38.3 µM]; Lamin A splicing: 3%; HttQ103 aggreg: 17%; IMPase cell inh: -4

Results for Cc1ccc(NC2=C/C(=N/S(=O)(=O)c3cccs3)c3ccccc3C2=O)cc1C ?
NPSR antagonist: -7%; IMPase Li inh: 22%; Lamin A splicing: -5%; HttQ103 aggreg: inconclusive

How did N#Cc1c(-c2ccccc2)nc(SCC(=O)N(c2ccccc2)c2ccccc2)[nH]c1=O do in these assays?
HTT ATP protect: 7%[10 µM]; NPSR antagonist: -14%; IMPase Li inh: -18%; Lamin A splicing: -12%; HttQ103 aggreg: 7%; IMPase cell inh: -24

What do the screens show for `Cc1ccc(S(=O)(=O)C2C(=O)N(C)C3(C)CC2c2ccccc2O3)cc1C` (stereo not given)?
HTT ATP protect: 4µM*; NPSR antagonist: -15%[46.1 µM]; Lamin A splicing: -12%; HttQ103 aggreg: inconclusive; IMPase cell inh: -8

What do the screens show for `Cc1onc(-c2ccccc2Cl)c1C(=O)N1CCCCC1C(=O)O` (stereo not given)?
HTT ATP protect: 3%; NPSR antagonist: 2%[46.1 µM]; IMPase Li inh: -8%[38.3 µM]; Lamin A splicing: 4%; HttQ103 aggreg: 2%; IMPase cell inh: 5

How did CC(C)(C)NC(=O)C(=O)NNC(=O)c1ccccc1 do in these assays?
HTT ATP protect: -15%; NPSR antagonist: 0%[46.1 µM]; IMPase Li inh: -2%[38.3 µM]; Lamin A splicing: 5%; HttQ103 aggreg: 12%; IMPase cell inh: inconclusive

Bioassay records as filed in PubChem.
